This passage reports Inhibition results from ChEMBL document CHEMBL1157539, “Thousands of chemical starting points for antimalarial lead identification” (Nature, 2010).

What all share (assay type): functional
In assay [1] the test system is Plasmodium falciparum. The assay can be described thus: GSK_TCMDC: Inhibition of Plasmodium falciparum 3D7 in whole red blood cells, using parasite LDH activity as an index of growth. Test compounds present at 2uM.
Assay [2] has as its system Plasmodium falciparum. The assay can be described thus: GSK_TCMDC: Inhibition of Plasmodium falciparum Dd2 in whole red blood cells, using parasite LDH activity as an index of growth. Test compounds present at 2uM.
Another assay deals with HepG2. The assay can be described thus: GSK_TCMDC: Percent inhibition of human HepG2 cell line. Test compounds present at 10uM.

The term Inhibition denotes the change of the read-out against control, counted positive when it falls. `COc1cc2c(cc1S(=O)(=O)c1ccc(COc3ccc(C(F)(F)F)cc3)cc1)CNCC2.Cl`: the Inhibition was found to be 100% with Plasmodium falciparum [1], 89% with Plasmodium falciparum [2] and 32% in the assay on HepG2.

As to `O=c1c2c([nH]c3cc(Cl)ccc13)CCCC2`, the figures for the Inhibition in the assay on Plasmodium falciparum [1], with Plasmodium falciparum [2] and with HepG2 were 96%, 73% and 33%, respectively.

Take `CN(C)C(CNC(=O)c1cc(-c2ccncc2)c(-c2ccc(NC(=O)Nc3cccc(F)c3)cc2)o1)c1ccccc1.O=C(O)C(F)(F)F` (stereo not given): the values for the Inhibition in the assay with Plasmodium falciparum [1], in the assay with Plasmodium falciparum [2] and in the assay with HepG2 were 100%, 99% and 11%, respectively.

`CC(=O)OCCN1C(=O)c2ccc3c4c(ccc(c24)C1=O)C(=O)N(CCOC(C)=O)C3=O`: the Inhibition stood at 94% with Plasmodium falciparum [1], 1% with Plasmodium falciparum [2] and 2% in the assay on HepG2.

For the compound `CCCCCCN1CCC(NCc2ccc(Cl)cc2)CC1.O=C(O)C(F)(F)F`, the Inhibition in the assay on Plasmodium falciparum [1] turned out to be 98%; in the assay with Plasmodium falciparum [2], 9%; in the assay with HepG2, 19%.

`CC(C)C[C@H](NC(=O)c1cc2ccccc2s1)C(=O)N[C@H]1CCN(Cc2ccc(OC3CCN(C)C3)c(Cl)c2)C1.O=C(O)C(F)(F)F` (stereo not given in full): the figures for the Inhibition in the assay with Plasmodium falciparum [1], with Plasmodium falciparum [2] and in the assay with HepG2 were 97%, 65% and 68%, respectively.

Consider `COc1ccc2c(=NN=C(C)c3ccccn3)cc(C)[nH]c2c1`, for which the Inhibition is reported as 100% in the assay with Plasmodium falciparum [1], 51% in the assay on Plasmodium falciparum [2] and 33% in the assay with HepG2.

With `COc1ccc(C23Oc4cc(OC)cc(OC)c4C2(O)C2(CC3c3ccccc3)SCCCS2)cc1` (stereo not given), the values for the Inhibition with Plasmodium falciparum [1], in the assay with Plasmodium falciparum [2] and with HepG2 were 96%, 97% and 39%, respectively.

Regarding `C#CCN(Cc1cc2c(=O)[nH]c(N)nc2cc1C)c1ccc(C(=O)N[C@@H](CCC(=O)O)C(=O)O)cc1`, the values for the Inhibition in the assay on Plasmodium falciparum [1], in the assay with Plasmodium falciparum [2] and in the assay on HepG2 were 92%, 74% and 28%, respectively.

On to `CC(C)c1ccc(NC(=O)c2cccc(CN3CCCN(CC4CCCCC4)CC3)c2)cc1.O=C(O)C(F)(F)F`, for which the results for the Inhibition in the assay on Plasmodium falciparum [1], in the assay on Plasmodium falciparum [2] and in the assay with HepG2 were 85%, 59% and 62%, respectively.
